Data: PubChem BioAssay (NCI)
This is part of a sample that, as a whole, favours compounds with a hit. Of some 83,000 tested, about 20% had one in any assay.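 Single-concentration screen, 48 h exposure, 96-well plates. Endpoint: percent growth. Below 10 = active.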 A number with no mark means an inactive call. Calls of active or inactive are those of the source.

Tested on: CAKI-1 renal
Assay: NCI-60 one-dose screen, 48 h (100 = growth as untreated, 0 = no growth, -100 = all killed)
Conditions: 10 µM unless noted

Structure (SMILES)	growth
O=S(=O)(Nc1ccc(F)c(Cl)c1)c1ccc(-c2cnc(C3CC3)o2)cc1	32.5%
NCCN1CCN(c2nccc(-c3ccc4ccccc4c3)n2)CC1	45.3%
CCN(CC)Cc1cc(Nc2c3ccc(Cl)cc3nc3c(C)cccc23)ccc1O	-41.1% (active)
N#Cc1ccc(NC(=O)Nc2ccc(Cc3ccc(NC(=O)Nc4ccc(C#N)cc4)cc3)cc2)cc1	48.5%
CCCCNc1ccc2c3c1cccc3c(=O)n1c3ccccc3nc21	43.2%
O=C1O[C@H]([C@H](O)CO)C(O)=C1O	87.1%
CCC(=O)OCc1cccc(OC)c1	73.6%
Cc1ccc2cnc(N)c(C#Cc3cncc(C(=O)Nc4ccc(CN5CCN(C)CC5)c(C(F)(F)F)c4)c3)c2c1	-95.1% (active)
COc1cc2c(cc1O)CCc1cc(O)cc(OC)c1-2	94.8%
CCCCCCCCCCCCS(=O)CC(C)O (stereo not given)	110%
CCN(CC)CCCNc1cccc2c(SCc3ccccc3)ccnc12	58.8%
COc1ccc(/C=C2\N=C3Sc4cc(Cl)ccc4C(=O)N3C2=O)cc1	73.8%
O=C1C(Cl)=C(Cl)C(=O)c2c1nc1n2CCCC1	100%
CN1CCN(Cc2ccc(NC(=O)c3cncc(C#Cc4c(N)ncc5ccc(C#N)cc45)c3)cc2C(F)(F)F)CC1	58.3%
Nc1nc(SCc2ccccc2)c2ncn(C3CCCC3)c2n1	102%
COc1cc(NC(N)=NCC(C)(C)COc2ccc(C(F)(F)F)cc2)cnc1C#N	62.8%
CCCCCCCCCCCCCCCC(=O)OCC1OC(n2cnc3c(=S)nc(N)[nH]c32)C(OC(=O)CCCCCCCCCCCCCCC)C1OC(=O)CCCCCCCCCCCCCCC (stereo not given)	49.4%
O=[N+]([O-])c1cccc(-c2nc3sccn3c2-c2ccnc(NCCCNS(=O)(=O)c3ccc(Br)cc3)n2)c1	41.4%

Structure (SMILES)	growth
COc1ccc(-c2nc(Nc3cc(C)[nH]n3)c3ccccc3n2)cc1	15.9%
O=C1Nc2c(ccc(Cl)c2Cl)/C1=C/c1cc(Br)c(O)c(Br)c1	46.8%
Nc1nc2ccc(-c3nc4ccc5[nH]ncc5c4c4c3CCC4)cc2s1	1.07% (active)
Cc1cc(Cl)ccc1Nc1nc(C(F)(F)F)ccc1C(=O)N/N=C/c1ccc(F)cc1	9.97% (active)
COc1ccc(C(=O)COc2ccc(/C=C3\Oc4ccc(Cl)cc4C3=O)cc2)cc1	98.1%
CC[C@@H](C)OC(=O)c1nn(C(C)=O)c2ccccc12	97.8%
CCN(CC)c1ccc(/C=C/C2=[N+](C)c3ccccc3C2(C)C)cc1	-8.77% (active)
CCCCCCCCCCCCCCCC[N+]1(CC)CCCC1	-41.8% (active)
COc1cc(OC)c(/C=C/c2cc[n+](C)c3ccccc23)c(OC)c1	67.1%
CC[C@H](Nc1nc(N)nc(C)c1C#N)c1nc2cccc(NCc3ccc(C(=O)NO)cc3)c2c(=O)n1-c1ccccc1	13.2%
O=C(CN1CCOCC1)Nc1ccc(Cn2nnc3c2C(=O)c2nnn(Cc4ccc(NC(=O)CN5CCOCC5)cc4)c2C3=O)cc1	72.9%
COc1ccc2[nH]c(=O)c(/C=C/C(=O)c3ccc(Nc4nccc(-c5ccc6ccccc6c5)n4)cc3)cc2c1	98%
OC(c1cccc(C(F)(F)F)c1)c1cnccc1NC1CCCCCC1 (stereo not given)	40.4%
O=c1c2cccc3c(Nc4ccccn4)ccc(c32)c2nc3ccccc3n12	51.8%
CC(C)[C@@H]1CC[C@]2(C(=O)NCCCCN=C(N)N)CC[C@]3(C)[C@H](CC[C@@H]4[C@@]5(C)CCC(=O)C(C)(C)[C@@H]5CC[C@]43C)[C@@H]12	96.7%
Cc1ccc2c(c1)n([O-])c1cc(Cl)ccc1[n+]2=O	111%
CC(C)(C)n1cc(-c2ccnc(NCCCNS(=O)(=O)c3cccc4ccccc34)c2)c(-c2cccc(O)c2)n1	40.4%
COc1ccc(-c2cc(=O)[nH]c3c(OC)c4ccccc4c(OC)c23)cc1	38.7%

Tested on: A498 renal
Assay: as above
Conditions: 10 µM unless noted

Structure (SMILES)	growth
COCCOC(=O)C1=C(C)NC(=S)NC1c1ccc2c(c1)OCO2 (stereo not given)	96.1%
O=S(=O)(Nc1ccc(F)c(Cl)c1)c1ccc(-c2cnc(C3CC3)o2)cc1	-14.5% (active)
NCCN1CCN(c2nccc(-c3ccc4ccccc4c3)n2)CC1	61.6%
CCN(CC)Cc1cc(Nc2c3ccc(Cl)cc3nc3c(C)cccc23)ccc1O	-48% (active)
N#Cc1ccc(NC(=O)Nc2ccc(Cc3ccc(NC(=O)Nc4ccc(C#N)cc4)cc3)cc2)cc1	49.5%
CCCCNc1ccc2c3c1cccc3c(=O)n1c3ccccc3nc21	96.1%
O=C1O[C@H]([C@H](O)CO)C(O)=C1O	94.3%
CCC(=O)OCc1cccc(OC)c1	102%
Cc1ccc2cnc(N)c(C#Cc3cncc(C(=O)Nc4ccc(CN5CCN(C)CC5)c(C(F)(F)F)c4)c3)c2c1	-94.2% (active)
CC#Cc1nc2ccccc2c(=O)[nH]1	-44.8% (active)
COc1cc2c(cc1O)CCc1cc(O)cc(OC)c1-2	79.4%
CCN(CC)CCCNc1cccc2c(SCc3ccccc3)ccnc12	75.7%
COc1ccc(/C=C2\N=C3Sc4cc(Cl)ccc4C(=O)N3C2=O)cc1	108%
CN1CCN(Cc2ccc(NC(=O)c3cncc(C#Cc4c(N)ncc5ccc(C#N)cc45)c3)cc2C(F)(F)F)CC1	43.3%
Nc1nc(SCc2ccccc2)c2ncn(C3CCCC3)c2n1	102%
COc1cc(NC(N)=NCC(C)(C)COc2ccc(C(F)(F)F)cc2)cnc1C#N	45.9%
O=[N+]([O-])c1cccc(-c2nc3sccn3c2-c2ccnc(NCCCNS(=O)(=O)c3ccc(Br)cc3)n2)c1	52.8%

Structure (SMILES)	growth
COc1ccc(-c2nc(Nc3cc(C)[nH]n3)c3ccccc3n2)cc1	-18.1% (active)
O=C1Nc2c(ccc(Cl)c2Cl)/C1=C/c1cc(Br)c(O)c(Br)c1	48.9%
Nc1nc2ccc(-c3nc4ccc5[nH]ncc5c4c4c3CCC4)cc2s1	-9.59% (active)
Cc1cc(Cl)ccc1Nc1nc(C(F)(F)F)ccc1C(=O)N/N=C/c1ccc(F)cc1	8.05% (active)
COc1ccc(C(=O)COc2ccc(/C=C3\Oc4ccc(Cl)cc4C3=O)cc2)cc1	109%
CC[C@@H](C)OC(=O)c1nn(C(C)=O)c2ccccc12	99.2%
CCCCCCCCCCCCCCCC[N+]1(CC)CCCC1	-9.64% (active)
COc1cc(OC)c(/C=C/c2cc[n+](C)c3ccccc23)c(OC)c1	9.92% (active)
CC[C@H](Nc1nc(N)nc(C)c1C#N)c1nc2cccc(NCc3ccc(C(=O)NO)cc3)c2c(=O)n1-c1ccccc1	-38.6% (active)
O=C(CN1CCOCC1)Nc1ccc(Cn2nnc3c2C(=O)c2nnn(Cc4ccc(NC(=O)CN5CCOCC5)cc4)c2C3=O)cc1	-39.8% (active)
COc1ccc2[nH]c(=O)c(/C=C/C(=O)c3ccc(Nc4nccc(-c5ccc6ccccc6c5)n4)cc3)cc2c1	89.7%
OC(c1cccc(C(F)(F)F)c1)c1cnccc1NC1CCCCCC1 (stereo not given)	50.3%
CNC(=O)c1cc(Oc2ccc3nc(NC(=O)Nc4ccc(CN5CCOCC5)c(C(F)(F)F)c4)sc3c2)ccn1	9.05% (active)
O=c1c2cccc3c(Nc4ccccn4)ccc(c32)c2nc3ccccc3n12	92.3%
CC(C)[C@@H]1CC[C@]2(C(=O)NCCCCN=C(N)N)CC[C@]3(C)[C@H](CC[C@@H]4[C@@]5(C)CCC(=O)C(C)(C)[C@@H]5CC[C@]43C)[C@@H]12	111%
Cc1ccc2c(c1)n([O-])c1cc(Cl)ccc1[n+]2=O	87.9%
COc1ccc(-c2cc(=O)[nH]c3c(OC)c4ccccc4c(OC)c23)cc1	-4.12% (active)
